Most compounds without a hit are left out; they make up all but 4% or so of the library.
Casp1 inh: blocks human caspase-1 allosterically or competitively. P29466. Caspase-1 enzyme, Ac-WEHD-AFC fluorogenic rate. Potency, µM (highest dose often 57.5 µM), for the others: at the highest dose activity change, negative = inhibition, hits mostly inhibitors. actives 0.03% (n = 75,000). AID 900;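 note: plate controls were vehicle for no effect and no substrate for full effect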
Tau filament bind: tau filament binding; P10636; recombinant tau filaments, thioflavin S fluorescence, 15 h; filaments grown with octadecylsulfate alongside compound; Potency, µM (doses to about 57.1 µM), for inactives: at the top dose activity change, negative = inhibition; actives 2% (n = 71,000); AID 596;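 note: % is set by controls: 0 for no effect and ±100 for the full control effect; actives lower thioflavin S fluorescence by blocking filaments or displacing dye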
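Read-out: ThS fluorescence, 450 nm excitation/510 nm emission; lower signal marks blocked filament formation or displaced dye. Tau at 1 uM with 30 uM ODS, 10 uM ThS, 5 mM DTT, 100 mM NaCl, 10 mM HEPES pH 7.4; 15 h, 37 C.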
PK Bst: pyruvate kinase (B. stearothermophilus) modulation | actives 1.2% (n = 51,000) | purified pyruvate kinase, luminescence ATP production; ribose 5-phosphate activator present at AC10 | Potency, µM; in the data active = potency below about 11 µM; inconclusive = mostly about 12 µM to 25 µM;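 the screen sought inhibitors and activators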;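 note: scaled between full activation by ribose 5 phosphate and full inhibition by luteolin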
Luciferase inh: firefly luciferase inhibition; P08659; purified firefly luciferase, luminescence, 8 min; Potency, µM (titrated, usually from 57.1 µM), for the others: top-dose activity change, negative = inhibition, hits mostly inhibitors; actives 2.2% (n = 72,000); AID 411; note: % is set by controls: 0 for no effect and ±100 for the full control effect; nearly all actives have a fitted effect of over 40% in size
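Titration-based qHTS; buffer 50 mM imidazole pH 7.2, 50 mM KCl, 7 mM MgCl2, 10 uM ATP, 0.01% Tween 20, 0.05% BSA; luciferase/luciferin detector mix added after compound; 8 min, ambient; luminescence.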
Caspase-7 inhib: blocks human caspase-7 allosterically or competitively; P55210; recombinant caspase-7, Ac-DEVD-AFC fluorescence rate; actives 0.02% (n = 75,000); Potency, µM (titrated, usually from 57.5 µM), without a hit: at the top dose activity change, negative = inhibition, actives largely listed as inhibitors; active = well fitted inhibition curve with a large enough effect in the main read-out, with a control signal flat, not every such curve was filed as active; inconclusive = small, poorly fitted or top-dose-only effect, or a change in a side signal; note: % of control where 0% means no effect
* marks the source's active call; other numbers are inactive results; i = inactive; u = inconclusive; x = no result given; [ ] = remark or other dose. Unless noted, calls come from the whole dose curve; as a rule, active = well fitted curve in the direction sought with a large enough effect; inconclusive = small, poorly fitted or top-dose-only effect, or another doubt; inactive = no such curve, though single readings can be large; an effect the other way counts as inactive or inconclusive. Potency is the fitted concentration of half-maximal effect.

SMILES	Casp1 inh	Tau filament bind	PK Bst	Luciferase inh	Caspase-7 inhib
CN1CCN(c2ncc3nc(-c4ccc(F)cc4)c(=O)n(Cc4cccs4)c3n2)CC1	x	140.3%	x	2.5%[11.4 µM]	u
CCOc1cc(C)nc(NCCc2ccc(OC)c(OC)c2)n1	2.4%	3.3%	>57	1.4%	1.6%
CCOC(=O)CN1CC23C=CC(O2)C(C(=O)Nc2cc(OC)ccc2OC)C3C1=O (centres undefined)	-0.1%	12.6µM*	x	2.9%	-0.4%
Cc1nn(-c2ccccn2)c2c1-c1nc(N)ncc1CC2	-0.3%	-1.3%	u	10µM*	0.7%
O=c1[nH]c2ccccc2c2nc3ccccn3c12	-1.3%	-2.1%	4.33*	u	1.5%
CCN1CCc2nc(NC(=O)Cc3ccc4c(c3)OCCO4)sc2C1	-6.8%	-3.2%	>57	0.6%	-6.3%
CN[C@@H](CC(C)C)C(=O)N[C@@H]1C(=O)N[C@H](CC(N)=O)C(=O)N[C@@H]2C(=O)N[C@H]3C(=O)N[C@H](C(=O)N[C@H](C(=O)O)c4cc(O)cc(O)c4-c4cc3ccc4O)[C@H](O)c3ccc(c(Cl)c3)Oc3cc2cc(c3O[C@H]2O[C@@H](CO)[C@@H](O)[C@@H](O)[C@@H]2O[C@@H]2C[C@](C)(N)[C@H](O)[C@H](C)O2)Oc2ccc(cc2Cl)[C@@H]1O	-4.0%[25.7 µM]	7.8%[25.6 µM]	x	1.4%[25.5 µM]	2.1%[25.7 µM]
C=CCNc1nc(-c2sc(NC(C)=O)nc2C)cs1	-4.9%	0.2%	x	-16.7%	-9.5%
CCOc1ccc(-c2cc(C(=O)N3CCN(C)CC3)c3ccccc3n2)cc1	-1.5%	-15.6%	3.06*	2µM*	-0.2%
O=C(Nc1nc2ccccc2[nH]1)C1CCCO1 (centres undefined)	1.7%	-0.9%	x	-11.7%	0.0%
COc1ccccc1OCCn1c(CO)nc2ccccc21	-2.0%	-6.9%	>57	-4.0%	-1.4%
CC(C)C[C@H]1C(=O)N2CCC[C@@H]2[C@]2(O)O[C@](NC(=O)[C@@H]3C=C4c5cccc6[nH]c(Br)c(c56)C[C@H]4N(C)C3)(C(C)C)C(=O)N12	-13.8%	31.6µM*	x	-9.7%	-20.7%
C=C1CCC(=O)C(C)CCC2C1CC2(C)C (centres undefined)	-1.4%	x	x	x	0.4%
O=C(O)C(Cc1cccs1)C(=O)O	2.1%[11.5 µM]	6.6%[11.4 µM]	x	0.9%[11.4 µM]	0.2%[11.5 µM]
Cc1cc(N2CCN(c3nc(N4CCOCC4)nc4ccccc34)CC2)c2ccccc2n1	0.3%	-7.8%	>57	0.2%	0.6%
O=C(O)[C@@H]1[C@@H]2C[C@H]3c4[nH]c5ccccc5c4CCN3C[C@@H]2CC[C@@H]1O	-15.0%[25.7 µM]	-14.3%	x	0.6%[11.4 µM]	-26.0%[25.7 µM]
O=C(COC(=O)C1CCCN1S(=O)(=O)c1ccc(Cl)cc1)Nc1ccc2c(c1)OCO2 (centres undefined)	0.9%	-3.3%	i	-2.4%	-1.4%
C[C@@]12C(=O)OC(=O)[C@@]1(C)[C@@H]1CC[C@@H]2O1	-0.1%	31.6µM*	x	-0.7%	-0.4%
CC(C)C(=O)N[C@@H]1CCCN1C(=O)/C=C\c1ccccc1	-0.8%[11.5 µM]	x	x	0.9%[11.4 µM]	0.6%[11.5 µM]
CN(c1ccccc1C(=O)Nc1ccc2c(c1)OCCO2)S(C)(=O)=O	-0.6%	1.5%	>57	1.7%	2.3%
CSc1nc2[nH]c3c(c2c2ncnn12)CCCC3	x	x	0.423*	-3.6%[25.5 µM]	x
CCOC(=O)c1c(C)[nH]c(C(=O)Nc2ccc3c(c2)OCO3)c1C	1.1%	-11.9%	i	12.6µM*	-2.0%
COC(=O)/C=C/C1c2ccccc2C(OC)C1C (centres undefined)	-3.6%[11.5 µM]	x	x	x	-2.2%[11.5 µM]
COc1cccc(C(=O)Nc2c(C)n[nH]c2C)c1	0.2%	3.1%	>57	3.9%	0.2%
CS(=O)(=O)N1CCC2(CC1)CN(C(=O)Nc1ccccc1)C2	-2.3%	-9.1%	x	-1.6%[11.4 µM]	-2.0%
SMILES	Casp1 inh	Tau filament bind	PK Bst	Luciferase inh	Caspase-7 inhib
CCC1=C2CC[C@H]3C(=O)NC(=O)[C@H]3[C@H]2[C@@]2(C)C(=NCCOC)OC(=O)N2C1=O	-1.1%	x	x	x	-6.1%
Cc1ccsc1C(=O)OCc1csc(-c2ccccc2)n1	-1.8%	1.4%	7.12*	7.94µM*	6.0%
COc1ccc(-c2cc(C(=O)OCC(=O)N3CCCC3)c3ccccc3n2)cc1	u	-24.8%	10.1*	20µM*	u
C=CCNc1oc(-c2ccc(OCC)cc2)nc1C#N	-1.7%	23.2%	5.34*	-2.2%	1.5%
O=C(O)/C=C\c1c2ccc(=O)c(O)c-2oc2c(O)c(O)ccc12	-5.7%[11.5 µM]	5.01µM*	x	-3.5%[11.4 µM]	-20.3%[11.5 µM]
O[C@@H]1CC[C@H]2Cc3ccccc3N=C21	x	u	x	1.6%[11.4 µM]	x
Cc1nn(-c2ccccc2)c2nc(-c3ccncc3)cc(C(=O)NCc3ccco3)c12	-5.1%	31.6µM*	x	-5.0%	-7.9%
COc1ccc(-c2cc(C(=O)N3CCN(c4ccccn4)CC3)c3ccccc3n2)cc1	-10.3%	29.6%	2.16*	1.26µM*	-3.5%
COc1cc(NC(=O)c2ccccc2)c(OC)cc1NC(=O)CN1CCOCC1	-0.8%	-22.9%	>57	-2.1%	-0.1%
Cc1nc2cc(NC(=O)N3c4ccccc4CC3C)ccc2n1C (centres undefined)	-0.2%	9.0%	9.47*	5.01µM*	-0.5%
CC(/C=C/C=C(C)/C=C/C(=O)O)=C\C=C\C=C(C)\C=C\C=C(C)\C=C\C(=O)O	-3.7%	3.16µM*	x	x	-6.8%
COC(=O)C1CCN(c2nc3ccccc3nc2C(C#N)C(=O)OCC(C)C)CC1 (centres undefined)	-12.4%	3.98µM*	>57	1.9%	-11.5%
COc1ccc(-c2nc3nc(C)c(Cc4ccccc4)c(=O)n3[nH]2)cc1	-2.8%	204.3%	>57	-5.5%	0.9%
N[C@H](C(=O)O)[C@H](N)C(=O)O	-1.5%[11.5 µM]	-8.9%[11.4 µM]	x	2.3%[11.4 µM]	0.3%[11.5 µM]
COc1ccc(OC)c(NC(=O)C2CCCN2C(=O)C2CCC(C)CC2)c1 (centres undefined)	-5.6%	20µM*	x	0.6%	0.1%
c1ccc(-c2noc(-c3cccc4ccccc34)n2)cc1	-4.8%	-16.0%	i	15.8µM*	-1.4%
C=CCNc1ncnc2c1cnn2-c1cccc(C)c1	-0.1%	9.6%	x	10µM*	0.3%
CN(CCc1ccc(Cl)c(Cl)c1)CCN1CCCC1	0.4%	33.9%	x	3.3%	-0.8%
COC(=O)c1ccc(C2c3c(oc4ccccc4c3=O)C(=O)N2CCCN2CCOCC2)cc1 (centres undefined)	-1.7%	u	x	1.7%	0.9%
COc1ccc(CCNC(=O)c2cc3c(=O)n4cccc(C)c4nc3n(Cc3ccncc3)c2=N)cc1	x	3.16µM*	>57	0.3%	u
COc1ccc(OC)c2[nH]c(=O)c(CCNS(=O)(=O)c3ccc(C)cc3)cc12	-0.3%	11.8%	2.29*	4.0%	-1.8%
COCCn1c(=O)c(-c2cc(F)cc(F)c2)nc2cnc(Oc3cccc(Cl)c3)nc21	x	12.6µM*	x	-0.6%[11.4 µM]	u
CC(C)(C)n1ncc2c(=O)n(CC(=O)NCCc3ccccc3)cnc21	0.6%	6.2%	>57	-1.7%	-4.6%
Cc1cccn2c(=O)c3cc(C(=O)NC4CCCC4)c(=N)n(C4CCCC4)c3nc12	x	0.398µM*	>57	1.2%	u
CCn1c(C)csc1=NC(=O)c1ccccc1O	-10.8%	7.1%	i	12.6µM*	-7.3%
O=C(c1ccco1)N1CCN(C(=O)c2cc(-c3ccccn3)nc3ccc(Cl)cc23)CC1	-6.5%	10µM*	i	-10.9%	-18.4%
COc1cccc([C@@H]2Oc3ccc(OC)cc3/C(=N/O[C@@H](C)CN3CCCCc4nc(C)c(C)cc43)[C@@H]2O)c1	-5.0%[11.5 µM]	x	x	0.9%[11.4 µM]	-2.0%[11.5 µM]

From PubChem BioAssay
